Out of some 140,000 compounds screened, about 2,100 (1.5%) were called active. Cut-off read from the data, not from the text of the source: active = protection mostly above about 24% (no sharp cut-off); inactive = mostly below about 26%. The entries come from a sample that favours actives as a whole.

This note sets out measurements from PubChem BioAssay AID841 (Emory University Molecular Libraries Screening Center, 2007).

The experiment is described as follows: compounds protecting cells from measles virus cytopathic effect, primary screen, measles RdRp inhibitor project, single point, MLSMR library, absorbance (AID 841). The following applies: Measles virus-infected cells, CPE protection, at 4 µM, hits give high values.
As to `O=C(Nc1cccc(NC(=O)N2CCN(c3ccccc3)CC2)c1)N1CCN(c2ccccc2)CC1`, the protection (pct of control) was 27.8% (inactive).
The result for `O=C(CSc1nnc(-c2ccncc2)o1)NCc1ccc(Cl)cc1` reads 5.59% (inactive); that for `COc1ccc([N+](=O)[O-])cc1NC(=O)CCc1ccccc1`, 101% (active); that for `COC(=O)[C@H](Cc1ccccc1)NC(=O)[C@@H]1C[C@H]1[C@@H](NC(=O)OCc1ccccc1)c1ccccc1`, 49.5% (active).
The result for `O=C(N/N=C/c1cc([N+](=O)[O-])ccc1O)/C(=C\c1cccs1)NC(=O)c1ccccc1` reads 3.64% (inactive).
Regarding `COc1ccc(NC(=O)c2sc(N3CCOCC3)nc2-c2ccccc2)c(OC)c1`, the protection (pct of control) is 7.3% (inactive).
The value for `Cc1ccc2nc(SCc3cn4c(C)cc(C)nc4n3)[nH]c2c1` was 15.7% (inactive); that for `CO/N=C(\N)c1ccc([N+](=O)[O-])cc1` was 2.5% (inactive).
On to `CCOC(=O)c1c(C)n(C)c2ccc(OC)c(NS(=O)(=O)CC)c12`, for which the protection (pct of control) was 7.46% (inactive).
In the case of `CS(=O)(=O)c1ccc2nc(NC(=O)CN3CCCCCC3)sc2c1`, the protection (pct of control) was 4.57% (inactive).
For `CCOc1ccc(NC(=O)c2ccc(CSc3nnnn3C)cc2)cc1`, the protection (pct of control) was 10.1% (inactive).
Turning to `CC(=O)N1CCN(CCN=CC2=C(O)CC(C)(C)CC2=O)CC1`, the protection (pct of control) was 2.75% (inactive).
On to `O=C(CN1CCOCC1)N1CCCc2c1c(=O)oc1ccc(OCc3ccccc3)cc21`, for which the protection (pct of control) is 20.5% (active).
For the compound `C/C(=N\NC(=O)Cc1ccc(F)cc1)c1ccc(F)cc1`, the protection (pct of control) is 16.1% (inactive).
On to `Cc1ccc(S(=O)(=O)N2CCCC2C(=O)OCc2nc3sc(C)c(C)c3c(=O)[nH]2)cc1` (stereo unspecified), for which the protection (pct of control) was 4.09% (inactive).
As for `Cc1cc(NS(=O)(=O)c2ccc(NC(=S)NC(=O)c3ccc(F)cc3Cl)cc2)no1`, the protection (pct of control) is 9.68% (inactive).
With `O=C(C(Cl)Cl)N1CCN(c2ccccn2)CC1`, the protection (pct of control) is 29.5% (active).
The value for `Cn1c2c(c(=O)n(C)c1=O)[C@@H]1c3c(ccc4ccccc34)OC[C@@H]1CO2` was 38.9% (active).
Turning to `CCC(=O)N1c2ccc(S(=O)(=O)CCC(=O)N3CCN(c4ccccc4)CC3)cc2CC1C` (stereo unspecified), the protection (pct of control) was 8.07% (inactive).
In the case of `CCOc1cc(C(=O)Nc2c(C)ccc3nsnc23)cc(OCC)c1OCC`, the protection (pct of control) is 37.8% (active).
`CSCc1cc(N(C)C)nc(SCc2ccc(Cl)cc2Cl)n1`: the protection (pct of control) was 3.22% (inactive).
In the case of `Cc1ccc(N(C(=O)C(F)(F)F)C(C(=O)NC2CCCCC2)c2ccncc2)cc1C` (stereo unspecified), the protection (pct of control) is 29.7% (inactive).
The value for `Cc1ccc(-c2nc3ccccc3[nH]2)cc1N` was 6.87% (inactive); that for `Cc1ccc(-n2c(SCC(=O)Nc3ncc(Cl)cc3Cl)nc3ccccc32)cc1` was 45.3% (active).
`O=C(/C=C/c1cccc([N+](=O)[O-])c1)NCCSCc1ccco1`: the protection (pct of control) was 4% (inactive).
For the compound `Cn1cccc1C(=O)Nc1nccs1`, the protection (pct of control) was 0.78% (inactive).
For `CCOCCCNC(=O)C(NC(=O)c1ccc(=O)[nH]c1)c1ccc(C)cc1` (stereo unspecified), the protection (pct of control) is 6.13% (inactive).
`Cc1ccc(-c2csc(NC(=O)Cc3cccs3)n2)cc1C`: the protection (pct of control) was 42.2% (active).
In the case of `CCc1ccc(-c2cc(C(=O)NN3CCN(C)CC3)c3ccccc3n2)cc1`, the protection (pct of control) was 5.27% (inactive).
For `CC1(C)CC(=O)C(C=NCc2cccnc2)=C(O)C1`, the protection (pct of control) is 2.03% (inactive).
Regarding `CSCc1cc(N2CCOCC2)nc(SCc2ccc(Cl)cc2Cl)n1`, the protection (pct of control) is 71.8% (active).
Regarding `O=C(C/C(=N\NC(=O)c1ccccc1Br)C(F)(F)F)c1cccs1`, the protection (pct of control) is 9.78% (inactive).
The value for `O=C(Nc1ccccc1Cl)c1ccccc1S(=O)(=O)c1ccccc1[N+](=O)[O-]` was 2.96% (inactive).
The value for `COc1cc(/C=C/C(=O)N2c3ccccc3Sc3ccc(C(F)(F)F)cc32)cc(OC)c1OC` was 2.04% (inactive).
With `CCOC(=O)Cc1csc(SCC(=O)NC(C)C23CC4CC(CC(C4)C2)C3)n1` (stereo unspecified), the protection (pct of control) was 4.07% (inactive).
Consider `CCn1cc(CNC(=O)c2cc([N+](=O)[O-])c(C)c([N+](=O)[O-])c2)cn1`, for which the protection (pct of control) was 3.52% (inactive).
For `CCn1c(C(C)NC(=O)c2ccc(C)cc2)n[nH]c1=S` (stereo unspecified), the protection (pct of control) is 13.2% (inactive).
The value for `Cc1nn(Cc2ccc(F)cc2)c(C)c1NC(=O)c1cccnc1Cl` was 10.5% (inactive); that for `CCNC(=S)N1CCN(c2ncccn2)CC1` was 20.9% (active); that for `COCCCNC(=S)NC(=O)c1ccccc1` was 11.7% (inactive).
As to `COC(=O)c1ccc(C(=O)OC)c(NC(=S)N2CCN(c3cc(Cl)ccc3C)CC2)c1`, the protection (pct of control) is 6.62% (inactive).
With `Cc1ccc(-c2cc(N)on2)cc1`, the protection (pct of control) was 16.5% (inactive).
Consider `COC(=O)c1ccc(NCC(=O)c2ccccc2)cc1`, for which the protection (pct of control) is 2.68% (inactive).
For `CCCCC(=O)N(c1ccc(OC)cc1)C1C=CS(=O)(=O)C1` (stereo unspecified), the protection (pct of control) is 43.6% (active).
Consider `CCOC(=O)CNC(=O)CSc1nnnn1-c1cc(C)ccc1C`, for which the protection (pct of control) is 4.67% (inactive).
The value for `Cc1cc(=O)n2nc(N3CCCC(C(=O)N4CCN(C)CC4)C3)sc2n1` (stereo unspecified) was 14.9% (inactive); that for `COC(=O)c1sc(NC(=O)c2csc3c2CCCC3)nc1C` was 49.9% (active).
Turning to `Cc1ccc(C(C)(C)C)c(OCCCCN2CCCC2)c1`, the protection (pct of control) is -0.18% (inactive).
With `O=C(N/N=C/c1ccc2c(c1)OCO2)c1ccc(Cn2cc([N+](=O)[O-])cn2)o1`, the protection (pct of control) is 18.3% (inactive).
Take `Cc1ccc(C(=O)/C=C/c2c(C)nn(-c3ccccc3)c2Cl)cc1`: the protection (pct of control) is 60.1% (active).
As to `Cc1nn(Cc2ccc(Cl)cc2)c(Cl)c1/C=N/NC(=O)c1cccnc1`, the protection (pct of control) is 11.1% (inactive).
For `Cc1ccc(S(=O)(=O)N(C)C)cc1NC(=O)COC(=O)c1c(C)noc1C`, the protection (pct of control) is 9.42% (inactive).
For the compound `CC(=O)c1sc2nc(SCC(=O)N3CCCCC3)[nH]c(=O)c2c1C`, the protection (pct of control) was 61.4% (active).
In the case of `CCNc1ccc(C(=O)OCC(=O)N2c3ccccc3NC(=O)C2(C)C)cc1[N+](=O)[O-]`, the protection (pct of control) was 5.03% (inactive).
Take `COc1ccc(CCNC(=O)COC(=O)C2CCCCC2)cc1`: the protection (pct of control) is 7.59% (inactive).
As for `CCCCOc1ccc(CSC(=N)N)cc1[N+](=O)[O-]`, the protection (pct of control) was 23.1% (inactive).
For the compound `COc1ccc(-c2csc3ncnc(Oc4ccc5c(C)cc(=O)oc5c4)c23)cc1`, the protection (pct of control) is 6.48% (inactive).
Regarding `O=C(CCc1[nH]c2ccccc2c1Sc1ccccc1)N(CCO)CCO`, the protection (pct of control) was 8.37% (inactive).
`COc1cc(C2CC(=O)c3cnc(NC(C)=O)nc3C2)cc(OC)c1OC` (stereo unspecified): the protection (pct of control) is 62.5% (active).
The result for `COC(=O)[C@H]1Cc2cnoc2C[C@]1(C)C(=O)O` reads 8.42% (inactive); that for `CN(CC(=O)Nc1ccc(N2CCOCC2)cc1)CC(=O)Nc1ccccc1[N+](=O)[O-]`, 21% (inactive); that for `Cc1ccc(C)c(NC(=O)CSc2nnc(Cc3cccn3C)n2-c2ccc(F)cc2)c1`, 21.3% (inactive).
For the compound `CC(C)CNC(=O)COC(=O)/C=C/c1ccco1`, the protection (pct of control) is 16.1% (inactive).
As to `NC(=O)Cc1ccc2sc(-c3ccccc3)nc2c1`, the protection (pct of control) is 30.1% (inactive).
Take `CCCN(CCC)c1c([N+](=O)[O-])c(=O)oc2ccccc12`: the protection (pct of control) is 2.94% (inactive).
Consider `CC1=C(C(=O)Nc2cc(C)ccn2)C(c2cnn(C)c2)C2=C(CC(c3ccccc3)CC2=O)N1` (stereo unspecified), for which the protection (pct of control) is 4.9% (inactive).
Turning to `Cc1cccc(OCCNC(=S)NC(=O)c2cccnc2)c1`, the protection (pct of control) was 16.7% (inactive).
With `O=C(COC(=O)c1ccccc1)Nc1ccccc1Sc1ccccc1`, the protection (pct of control) is 6.19% (inactive).
For `O=C(COC(=O)/C=C/c1nc2ccccc2s1)Nc1ccccc1Oc1ccccc1`, the protection (pct of control) was 1.41% (inactive).
Consider `CN(Cc1ccccc1)C(=O)COC(=O)c1ccccc1Nc1ccccc1`, for which the protection (pct of control) was 18.6% (inactive).
Take `C=CCc1ccccc1OCC(=O)N/N=C/c1ccccc1OCC`: the protection (pct of control) was 1.64% (inactive).
In the case of `COc1ccc(C)cc1NC(=O)CSc1ccc(Cl)cc1`, the protection (pct of control) is 9.52% (inactive).
The result for `O=C(Cn1nc(Cc2cccnc2)c2ccccc2c1=O)NCC1CCCO1` (stereo unspecified) reads 2.54% (inactive); that for `COC(=O)[C@H](C)[C@H]1C[C@]1(C)[C@H](NC(=O)OCc1ccccc1)c1ccccc1`, 3.04% (inactive).
Consider `Cn1c2c(c(=O)n(C)c1=O)C1c3ccccc3OCC1C(C)(C)O2` (stereo unspecified), for which the protection (pct of control) is 12.9% (inactive).
In the case of `Cc1cc([N+](=O)[O-])nn1CC(=O)Nc1ccc(Cc2ccncc2)cc1`, the protection (pct of control) is 3.88% (inactive).
The value for `COc1ccc(NC(=O)COC(=O)Cn2c(C)nc3ccccc32)cc1OC` was 50.1% (active).
For `CCCCCCCCCOC1OC(CO)C(O)C(O)C1NC(C)=O` (stereo unspecified), the protection (pct of control) was 19.9% (inactive).
For `COc1ccc(/C=C/C(=O)Nc2ccc3c(c2)OCCO3)cc1OC`, the protection (pct of control) was 18.3% (inactive).
As to `N#Cc1c(-c2ccc(F)cc2)cc(C2CC2)nc1SCC(=O)c1cccs1`, the protection (pct of control) is 17.3% (inactive).
Consider `COc1ccc(NC(=O)Nc2ccc3nc(C)c(C)nc3c2)cc1`, for which the protection (pct of control) is 2.45% (inactive).
For `COC(=O)Cc1ccc(OCC(=O)Nc2ccc(OC(F)(F)F)cc2)cc1`, the protection (pct of control) is 9.11% (inactive).
With `CCOc1ccc(/C=N/NC(=O)C(C)Sc2ccccn2)cc1OCC` (stereo unspecified), the protection (pct of control) is 3.61% (inactive).
`CN1CCN(S(=O)(=O)c2ccc(NC(=O)C3CCCO3)cc2)CC1` (stereo unspecified): the protection (pct of control) was 28.4% (active).
For the compound `CCOC(=O)c1c(-c2cccc(C)c2)csc1NC(=O)c1c(-c2ccccc2)noc1C`, the protection (pct of control) was 54.7% (active).
Take `CCC(C)NC(=O)c1ccc(N2CCC3(CC2)OCCO3)c([N+](=O)[O-])c1` (stereo unspecified): the protection (pct of control) was 13.6% (inactive).
As for `Cc1cccc(Nc2nc3c(S(=O)(=O)c4ccccc4)nnn3c3ccccc23)c1C`, the protection (pct of control) is 4.8% (inactive).
The value for `CCOC(=O)c1c(NC(=O)Cn2nc(C(F)(F)F)cc2C)sc2c1CCC2` was 20.5% (inactive); that for `COCCOC(=O)c1c(C)oc2cc(Br)c(OCC(N)=O)cc12` was 16.4% (inactive); that for `CC(OC(=O)CNS(=O)(=O)/C=C/c1ccccc1)C(=O)Nc1ccc(S(=O)(=O)N2CCCC2)cc1` (stereo unspecified) was 8.77% (inactive).
Regarding `Cc1c(C(=O)NCCN2C(=O)S/C(=C\c3cccs3)C2=O)cccc1[N+](=O)[O-]`, the protection (pct of control) is 19.9% (inactive).
Turning to `c1n[nH]c(NCc2ccc3c(c2)OCO3)n1`, the protection (pct of control) was 47.6% (active).
Turning to `CC(NC(=O)CSc1nc2c(cc1C#N)CN(C)CC2)c1ccccc1` (stereo unspecified), the protection (pct of control) was 48.7% (active).
Turning to `CN(C)CCOC(=O)C(c1ccccc1)C1(O)CCCC1` (stereo unspecified), the protection (pct of control) was 2.07% (inactive).
As to `Cn1ncc2c(NNC(=O)Cc3cccc4ccccc34)ncnc21`, the protection (pct of control) was 26.4% (active).
In the case of `O=C(COc1ccc2oc3c(c2c1)CCCC3)Nc1ccccn1`, the protection (pct of control) was 9.54% (inactive).
